Screening results (PubChem BioAssay)
MITF TRPM1 inh = inhibitors of MITF-driven TRPM1 promoter in melanoma cells. SK-MEL-5 TRPM1 promoter luciferase, 24 h. inhibition, % at 12.5 µM. 0.83% of 330,000 active. AID 488899;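 active = mean inhibition across replicates of 60% or more, whatever share of single replicates reaches that level; inconclusive = some that reach 60%, reason not given; inactive = mean inhibition across replicates below 60%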
HIF-2a block = HIF-2a inhibition; 786-0 RCC cells HIF-2a reporter, luciferase luminescence, overnight; inhibition, % at 18.8 µM; 0.72% of 360,000 active; AID 624352;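 active = inhibition of the luminescence signal of 40% or more relative to plate controls, in a single-dose primary screen at 18.75 µM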
Peg3 promoter = reduces Peg3 promoter-driven luciferase expression in HeLa; HeLa PEG-Prom luciferase reporter, luminescence, overnight; inhibition, % at 20 µM; 1.7% of 360,000 active; AID 588405;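 active = inhibition of at least 50% at 20 µM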
KKLEB cytotox = CF airway cell cytotoxicity counter-screen. KKLEB CF airway cells viability, ATPlite luminescence, overnight; hits give low values; cells stimulated with P. aeruginosa culture filtrate. activity change (cytotoxicity), % at 5 µM. 0.36% of 360,000 active;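 active = corrected activity change at or below -50% at 5 µM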
CF NFkB block = inhibitors of cystic fibrosis induced NF-kB. AID 588850. inhibition, % at 5 µM. KKLEB NF-kB-GFP reporter, PAF-induced, GFP fluorescence overnight. 0.86% of 360,000 active;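 active = at least 50% inhibition at 5 µM, scaled per plate between neutral and stimulator controls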;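 also: PAF is a Pseudomonas aeruginosa culture filtrate used as stimulus; plate controls were PAF-stimulated DMSO wells for no effect and unstimulated DMSO wells for full effect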
Shn3 inh set2 = reduces Shn3 3'UTR luciferase signal in osteoblasts; Clone20 osteoblast Shn3 3'UTR firefly luciferase, 24 h; AID 588674; inhibition, % at 12.5 µM; 0.52% of 360,000 active;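 active = mean inhibition of at least 75% with every replicate also reaching 75%; inconclusive = mean inhibition at least 75% but some replicate below; inactive = mean inhibition below 75%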;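 also: 0% = median of neutral control wells and 100% = pilot-screen positive control compound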
Mdm2 MdmX conf = confirmation of inhibitors of human Mdm2/MdmX interaction, set 2; shares compounds with HIF-2a block; SaOS-2 split-luciferase Mdm2/MdmX complementation, luminescence; inhibition, % at 8 µM; 99% of 740 active; AID 504601;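 active = mean inhibition of the luminescence signal across two replicates at or above 26 percent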
HIF-2a inh conf = confirmation of HIF-2a inhibitors; shares compounds with HIF-2a block; 786-0 RCC cells, HIF-2a luciferase reporter luminescence, overnight; inhibition, % at 18.8 µM; 56% of 1,800 active; AID 651580;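 active = mean inhibition across four replicates of at least 40 percent at the single tested concentration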
HIF-1a cs = inhibits HIF-1a reporter, a counter-screen for HIF-2a inhibitors; shares compounds with HIF-2a block; MiaPaCa-2 HIF-1a luciferase reporter, desferoxamine, overnight; inhibition, % at 18.8 µM; 72% of 1,800 active; AID 651589;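 active = mean inhibition of the reporter signal across four replicates at the single tested dose of 50% or more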
* = called active by the depositor; ? = inconclusive; . = not tested or not shown. A selection: hits, their analogues and other compounds. The true share with any hit is near 2.7%.

SMILES	MITF TRPM1 inh	HIF-2a block	Peg3 promoter	KKLEB cytotox	CF NFkB block	Shn3 inh set2	HIF-2a inh conf	HIF-1a cs	others
COc1ccccc1CCC(=O)OCC(=O)Nc1ccc(S(N)(=O)=O)cc1	11	10	9	1	2	-16	.	.
[O-]/C(=C(\C(=S)Nc1cccc2ccccc12)[n+]1cccc(CO)c1)c1ccc(Cl)s1	18	3	16	0	-2	12	.	.
[2H]C(CCOS(N)(=O)=O)c1ccc(C(C)(C)C)cc1 (stereo unspecified)	83*	57*	59*	6	12	1	63*	45
COc1cc(/C=C(/C(=O)c2cccs2)c2nc3ccccc3[nH]2)ccc1O	46	68*	103*	-2	34	-89	9	104*
FC(F)(F)c1nnc(-c2ccccc2)nc1Sc1ccccc1	20	78*	72*	-10	11	38	19	67*
CC(C)c1c(C(=O)Nc2ccccc2)c(-c2ccccc2)c(-c2ccc(F)cc2)n1CC[C@@H](O)C[C@@H](O)CC(=O)O	.	40*	19	-14	17	53	27	-34
Cc1ccc2c(c1)=N/C(=N\c1[nH]c(O)c3ccccc13)N=2	.	76*	90*	0	37	-20	-88	95*
CN1CC2=Cc3ccccc3OC23Oc2ccccc2C=C3C1	17	92*	69*	-4	-1	19	20	79*
NS(=O)(=O)c1ccc(N/N=C2/CCCCC2C2CCCCC2)c([N+](=O)[O-])c1 (stereo unspecified)	2	55*	40	-11	-4	66	2	104*
CCN(CC)CCNc1ccnc2cc(Cl)ccc12	-11	0	-2	-7	1	23	.	.
COc1ccccc1-c1cc(SC)c(C#N)c(=O)o1	15	42*	82*	-45	27	-24	33	-9
COc1ccc(Cl)cc1C(=O)OCC(=O)Nc1cccnc1Cl	-11	-11	3	13	-20	-16	.	.
Cc1ccc(-c2[nH]c3ccccc3c2SCCNC(=O)c2ccc(S(=O)(=O)N3CCOCC3)cc2)cc1	.	36*	16	-8	18	57	-2	49
NC(=O)c1ccc(Cl)c2ccccc12	1	58*	-17	-8	14	-22	4	28
COc1ccc(C(=O)/C=C/C(=O)N(CC(=O)NC2CCCCC2)Cc2ccc(F)cc2)c(O)c1	99*	64*	102*	-42	37	14	58*	105*
COc1cccc(-c2nnc(SCc3ccc(C#N)cc3)n2Cc2ccco2)c1	5	44*	27	-7	-3	13	31	41
CC(C)Cc1nc2oc3c(Cl)ncnc3c2c2c1CCCC2	3	75*	113*	-2	22	9	45*	100*
COC(=O)CCS(=O)(=O)c1nc(-c2ccccc2)cc(C(F)(F)F)n1	94*	88*	107*	-60*	87*	76	99*	107*	Mdm2 MdmX conf=103*
CC(=O)Nc1cc(-c2ccc(C(=O)N3CCOCC3)cc2)cn2c(-c3ccc(C(C)=O)cc3)cnc12	.	28	19	15	-2	13	.	.
Cc1cc(C)c2c(CN3CCN(c4ccccc4F)CC3)cc(=O)oc2c1	.	-20	-1	6	8	-7	.	.
CN(C)CC(CCC(CN(C)C)C(O)(c1ccccc1)c1ccccc1)C(O)(c1ccccc1)c1ccccc1 (stereo unspecified)	.	.	.	.	.	.	.	.	Mdm2 MdmX conf=103*
CC(=O)Nc1ccc(-c2ccnc3c2CC(C)(C(=O)Nc2ccc(F)c(Cl)c2)O3)cc1 (stereo unspecified)	.	14	29	-11	-19	-6	.	.
CCOC(=O)NC(=O)COC(=O)CCCSc1nc2ccccc2s1	15	59*	5	7	-1	10	76*	44
Cc1csc(=O)n1CCC(=O)OCC(=O)NCc1ccccc1	.	-5	-2	5	-8	-2	.	.
O=C(CCCSc1nc2ccccc2s1)NC1=NCCS1	10	72*	-83	0	2	-14	85*	47
SMILES	MITF TRPM1 inh	HIF-2a block	Peg3 promoter	KKLEB cytotox	CF NFkB block	Shn3 inh set2	HIF-2a inh conf	HIF-1a cs	others
COCC(=O)Nc1c(C(=O)Nc2ccccc2OC)oc2ccccc12	-13	-99	-6	-7	-9	2	.	.
COc1ccc(CC(N)c2csc(NC(=O)c3ccccc3OC)n2)cc1 (stereo unspecified)	.	-30	13	0	6	13	.	.
O=S1(=O)C=C(Sc2nc3cc(Cl)ccc3o2)c2ccccc21	68*	-4	102*	-100*	88*	100*	.	.	Mdm2 MdmX conf=103*
CCN(CC)S(=O)(=O)c1cccc(NC(=O)CC2CCCC2)c1	8	9	12	6	-8	15	.	.
COc1cc(OC)cc(C(=O)Oc2c(CN3CCOCC3)cc(Cl)c3cccnc23)c1	1	17	10	6	-3	1	.	.
N/C(=N\S(=O)(=O)c1cccs1)c1ccccc1	0	8	3	-5	-2	4	.	.
O=[N+]([O-])c1cccc(S(=O)(=O)Nc2ccc(S(=O)(=O)N3CCCC3)cc2)c1	-16	12	15	-5	15	-49	.	.
COc1ccc(OCC(O)CN2CCC(CN3C(=O)c4cccc5cccc(c45)C3=O)CC2)cc1 (stereo unspecified)	-2	6	12	-4	-17	7	.	.
CCOC(=O)C1CCCN(C(=O)COc2ccc(C(C)(C)C)cc2)CC1 (stereo unspecified)	.	47*	-18	5	-9	-1	58*	-27
Nc1nc2ccc(S(=O)(=O)c3ccc4nc(N)sc4c3)cc2s1	-2	48*	13	-20	17	-15	41*	-20
COC(=O)c1ccc2nc(Nc3nc4c(F)cc(F)cc4s3)sc2c1	95*	90*	75*	-20	38	55	94*	90*
COc1ccc(C(=O)Nn2c(SCC(=O)NCC3CCCO3)nc3ccccc3c2=O)cc1 (stereo unspecified)	-2	49*	13	-6	5	53	60*	49
Cc1ccc(CNC(=O)Nc2nnc([C@@H]3C[C@H](O)[C@@H](CO)O3)s2)cc1	.	5	1	-6	15	-5	.	.
Cc1c(C(=O)N2CCN(c3ccc([N+](=O)[O-])cc3)CC2)oc2ccccc12	4	1	24	4	11	12	.	.
Cc1ccc(C(C)C)c(OCc2nn(CC(=O)c3ccc(Cl)cc3)c3[n+]2CCCCC3)c1	67*	49*	112*	-25	41	49	16	106*
